Rows were chosen to be rich in hits. Some 1.8% of all compounds tested hit in one or more screens of this group.
PfHsp40 rescue = compounds rescuing yeast from Plasmodium falciparum HSP40 toxicity; S. cerevisiae expressing PfHsp40, growth rescue, ATP luminescence; growth rescue, % at 12.5 µM; 0.68% of 340,000 active; in the data active = growth rescue above about 28%, passing the limit was not always enough;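 also: yeast W303a lacking pdr1 and pdr3 grown in galactose medium; growth measured after three days at 30 °C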
MazEF act = increases E. coli MazEF RNase cleavage of RNA; FAM/BHQ RNA-DNA oligo cleavage fluorescence, 5 h; activation, % at 20 µM; 0.32% of 350,000 active; in the data active = activation above about 50%
SSB-PriA inh = inhibitors of Klebsiella pneumoniae PriA binding to SSB C-terminal tail; AlphaScreen SSBct-PriA binding, biotinylated peptide; inhibition, % at 33 µM; 0.6% of 430,000 active; in the data active = inhibition mostly above about 37%, no sharp cut-off; inactive = mostly below about 20%
PrPC TRFRET = reduces human prion protein on the cell surface. P04156. cell surface PrPC, TR-FRET read-out. inhibition, % at 13.8 µM. 0.43% of 370,000 active. AID 720596; in the data active = inhibition above about 24%
PrP 5UTR inh = inhibition of PrP 5' UTR reporter expression | inhibition, % (no concentration beside the values) | AID 488862 | 0.35% of 340,000 active | cell-based PrP 5' UTR mRNA reporter, plate reader; in the data active = inhibition above about 52%
PrPC TRFRET cf = cell surface PrPC inhibition, TR-FRET confirmation | shares compounds with PrPC TRFRET | cell surface PrPC level | inhibition, % at 13.8 µM | 65% of 1,500 active; in the data active = inhibition above about 25%
LD9 cytotox = counter-screen for PrPc inhibitors: cytotoxicity in LD9 cells; shares compounds with PrPC TRFRET; luminescence viability; inhibition, % at 13.8 µM; 29% of 1,500 active; in the data active = inhibition above about 9.5%
A number is an active result; n = inactive; x = no result shown.

SMILES	PfHsp40 rescue	MazEF act	SSB-PriA inh	PrPC TRFRET	PrP 5UTR inh	PrPC TRFRET cf	LD9 cytotox
Nc1ccc2c(c1)C(=O)c1ccc(Cl)cc1-2	n	n	n	n	n	x	x
NS(=O)(=O)c1ccc(CCNC(=O)c2cc(-c3ccccn3)nc3ccc(Br)cc23)cc1	x	n	n	29.0	n	47.6	21.1
CC(Sc1ccc2ccccc2n1)C(=O)O (centres undefined)	n	n	n	114.5	n	123.5	n
COc1ccc2nc(C)cc(N/N=C/c3cccc(OC)c3O)c2c1	n	n	x	n	n	x	x
CN(C(=O)CSc1cc(C(=O)c2nccn2C)c2ccccc2n1)c1ccccc1	n	n	n	89	n	74	n
Cc1cccc(OCCCC(=O)Nc2nc3ccccc3[nH]2)c1	n	n	n	29	n	25	n
COc1cc(CN2CCN(Cc3cccc(OC)c3OC)CC2)cc(OC)c1	n	n	n	27.6	n	n	n
CC(=O)NC(=S)Nc1ccc(NC(=O)COc2ccc(Cl)cc2)cc1	n	n	n	41.5	n	n	n
CCOC(=O)CSc1nc2ccccc2n2c(C)nnc12	n	n	n	n	n	x	x
CC(C)C1Cc2ccccc2-c2[nH]c(=S)[nH]c(=O)c21 (centres undefined)	x	n	n	75	x	94	n
Cc1cccc(NC(=O)CNC(=O)c2cccs2)n1	n	n	n	n	n	x	x
Cc1ccc2c(Nc3ccc(F)c(C#N)c3)c(C(=O)N3CCOCC3)cnc2n1	x	x	n	x	x	x	x
COc1ccc(C(=O)C(=O)N2CCN(c3ccccc3F)CC2)cc1	x	x	x	n	x	x	x
CC(=O)CSc1ncnc2scc(-c3ccc(F)cc3)c12	n	n	n	n	n	x	x
CC(=O)c1sc(NC(=O)c2c(F)cccc2F)nc1-c1ccccc1	n	n	n	25.2	n	n	n
N#CC(C#N)=C(Nc1ccc(F)cc1)SCc1cccc(Br)c1	n	n	n	32.1	n	38.2	31.8
N#Cc1c(-c2ccco2)nc(SCc2ccc(F)cc2)[nH]c1=O	n	n	n	94.8	n	121.1	n
CO[C@H]([C@H](C)/C=C/N(C)C=O)[C@@H](C)C(=O)CC[C@H](C)[C@H](O)[C@H](C)[C@H]1OC(=O)/C=C/C(C)=C/C[C@H](O)C[C@@H]2C=CC[C@@H](C[C@H](OC)[C@@]3(CO3)[C@@H](OC)C[C@@H](OC)[C@@H]1C)O2	x	x	x	41.3	x	36.8	39.0
CCOC(=O)C(Sc1nnc(N)s1)c1ccccc1 (centres undefined)	x	x	n	x	x	x	x
NC(=NOC(=O)c1ccc(F)cc1)c1ccc(Br)cc1	x	x	n	x	x	x	x
CCc1ccc2nc3c(c(C(=O)O)c2c1)CCC3	n	n	n	n	n	x	x
Cc1cccc2cc(C(c3nnnn3Cc3ccccc3)N3CCN(c4ccccc4)CC3)c(=O)[nH]c12 (centres undefined)	n	n	n	59	n	n	n
C/C(=N\Nc1nc2ccccc2[nH]1)c1ccccn1	n	x	x	26	n	48	69
NC(=O)CSc1nc(-c2ccccc2)nc2ccccc12	n	n	n	69.6	n	72.0	n
CC(C)CCC(C)NC(=O)C1CCN(S(=O)(=O)/C=C/c2ccccc2)CC1 (centres undefined)	n	n	n	n	n	x	x
SMILES	PfHsp40 rescue	MazEF act	SSB-PriA inh	PrPC TRFRET	PrP 5UTR inh	PrPC TRFRET cf	LD9 cytotox
CC(=NNC(=S)N1CC2CCC(CC2)C1)c1cnccn1	n	n	n	n	n	x	x
O=C(CNC(=S)N(CCCN1CCOCC1)Cc1cccs1)NC1CC1	n	n	n	n	n	x	x
COc1cc(C(C)=O)ccc1OCC(O)Cn1nc(C)c(Br)c1C (centres undefined)	n	n	n	n	n	x	x
Cc1cc(C)nc(NS(=O)(=O)c2ccc(NC(=O)CSc3nc(-c4ccccc4)c(C#N)c(=O)[nH]3)cc2)n1	n	n	n	50.0	n	72.2	n
CCC(Sc1nc(-c2ccccc2)c(C#N)c(=O)[nH]1)C(=O)Nc1nnc(C)s1 (centres undefined)	n	n	n	28.1	n	47.8	n
COc1cc2sc3cc(NCc4ccc5c(c4)OCO5)ccc3c(=O)c2cc1OC	n	n	n	39.1	n	67.0	n
Cc1cccc(OCc2n[nH]c(=S)n2-c2ccccc2)c1	n	n	n	n	n	x	x
Oc1ccc(-c2cnc3c(Nc4cccc(OC(F)(F)C(F)F)c4)nccn23)cc1	x	x	x	25	x	25	n
CCOc1ccc(C2C(C#N)=C(N)SC(N)=C2C#N)cc1OCC	n	n	n	26.9	n	72.5	n
Cc1ccc(C(=O)N/C(=C/c2cccc([N+](=O)[O-])c2)C(=O)NCC2CCCO2)cc1 (centres undefined)	n	n	n	n	n	x	x
CCOC(=O)C(CC)Sc1cc(C)nc2ccc(OC)cc12 (centres undefined)	n	n	n	32	n	60	n
COc1ccc(CNC(=O)c2cccc3c(-c4cccc(C(N)=O)c4)coc23)cc1OC	x	x	x	36.6	x	24.6	27.6
CCOC(=O)C(CC)Sc1nnc2c3cc(C)ccc3n(C)c2n1 (centres undefined)	n	n	n	30	n	35	n
c1ccc(-c2nnc(-c3ccccn3)nc2-c2ccccc2)cc1	x	x	n	x	x	x	x
CCCCC(=O)NC(c1ccccc1OC)c1ccc2cccnc2c1O (centres undefined)	n	n	n	40.5	n	30.7	27.4
CN(C)c1ccc(/C=N/NC(=O)CNC(=O)/C=C/c2ccccc2)cc1	n	n	x	n	n	x	x
Cn1c(CN2CCN(CC#N)CC2)c(C#N)c2ccccc21	n	n	n	n	n	x	x
COc1ccc(Br)cc1CNC(=O)CCCc1cn(C)c2ccccc12	n	n	n	n	n	x	x
COc1ccc2nc(NC(=O)CSc3nc(C)cc(=O)[nH]3)sc2c1	n	n	n	n	n	x	x
COCCCn1c(SCc2ccc(OC)cc2)nc2cc(OC)c(OC)cc2c1=N	n	n	n	119	n	n	n
Cc1cc(=O)c2ccccc2s1	n	n	n	n	n	x	x
CN(C)CCCN(C(=O)c1ccc(S(=O)(=O)N2CCCc3ccccc32)cc1)c1nc2c(F)cc(F)cc2s1	x	x	n	x	x	x	x
CCOC(=O)[C@]12CCCC=C1N(Cc1ccc(OC)cc1)C(=O)[C@@H]2CC(=O)NCc1cccc2ccccc12	x	x	x	n	x	x	x
CCn1nnnc1NCc1ccc(N2CCCC2)cc1	n	n	n	n	n	x	x
CC(=O)c1ccc(Nc2nc(C(N)C3CCCCC3)cs2)cc1 (centres undefined)	x	x	x	29.4	x	39.1	n
O=S(=O)(NCC[C@H](O)c1cc2ccccc2o1)c1cccnc1	x	x	n	x	x	x	x
CCC(=O)N1CCc2cc(S(=O)(=O)N3CCN(c4ccccc4)CC3)ccc21	n	n	n	n	n	x	x
